Consider 20 molecules from paper PMC9911399, “Two distinct binding modes provide the RNA-binding protein RbFox with extraordinary sequence specificity”.

Substitutions are numbered along the chain they refer to; changes in the protein carry UniProt numbers. The full ranking holds about 16,000 sequences; the median of “ka relative to ugcaugu” is about 0.0091, and the highest 2% start at about 0.032. Many of the other results were omitted from the sample, so the highest values are more common in it than they were.

First the molecules themselves.
B1: CAACUCA (DNA:RNA)
RNA: GGGAGACCGGAAUUCAGAUUGUCCCAACUCAUUAAAUCCCGUCGUAGCCACCA
DNA 1: CAATCTGAATTCCGGTCTCCC
DNA 2: TGGTGGCTACGACGGGATT
B2: GAUCAAG (DNA:RNA)
RNA: B1 RNA with C25G, A27U, U29A, C30A, A31G
DNA 1: CAATCTGAATTCCGGTCTCCC
DNA 2: TGGTGGCTACGACGGGATT
B3: CAUAUGA (DNA:RNA)
RNA: B1 RNA with A27U, C28A, C30G
DNA 1: CAATCTGAATTCCGGTCTCCC
DNA 2: TGGTGGCTACGACGGGATT
B4: ACAUCGA (DNA:RNA)
RNA: B1 RNA with C25A, A26C, C28U, U29C, C30G
DNA 1: CAATCTGAATTCCGGTCTCCC
DNA 2: TGGTGGCTACGACGGGATT
B5: AUUACAG (DNA:RNA)
RNA: GGGAGACCGGAAUUCAGAUUGUCCAUUACAGUUAAAUCCCGUCGUAGCCACCA
DNA 1: CAATCTGAATTCCGGTCTCCC
DNA 2: TGGTGGCTACGACGGGATT
B6: GUCGCUU (DNA:RNA)
RNA: B5 RNA with A25G, U27C, A28G, A30U, G31U
DNA 1: CAATCTGAATTCCGGTCTCCC
DNA 2: TGGTGGCTACGACGGGATT
B7: GCCUGCC (DNA:RNA)
RNA: B1 RNA with C25G, A26C, A27C, C28U, U29G, A31C
DNA 1: CAATCTGAATTCCGGTCTCCC
DNA 2: TGGTGGCTACGACGGGATT
B8: ACCUGCA (DNA:RNA)
RNA: B1 RNA with C25A, A26C, A27C, C28U, U29G
DNA 1: CAATCTGAATTCCGGTCTCCC
DNA 2: TGGTGGCTACGACGGGATT
B9: GCCUGCG (DNA:RNA)
RNA: B5 RNA with A25G, U26C, U27C, A28U, C29G, A30C
DNA 1: CAATCTGAATTCCGGTCTCCC
DNA 2: TGGTGGCTACGACGGGATT
B10: GCCUGCA (DNA:RNA)
RNA: B1 RNA with C25G, A26C, A27C, C28U, U29G
DNA 1: CAATCTGAATTCCGGTCTCCC
DNA 2: TGGTGGCTACGACGGGATT
B11: CGCUGCA (DNA:RNA)
RNA: B1 RNA with A26G, A27C, C28U, U29G
DNA 1: CAATCTGAATTCCGGTCTCCC
DNA 2: TGGTGGCTACGACGGGATT
B12: GUCCGCC (DNA:RNA)
RNA: B1 RNA with C25G, A26U, A27C, U29G, A31C
DNA 1: CAATCTGAATTCCGGTCTCCC
DNA 2: TGGTGGCTACGACGGGATT
B13: CUGUAGC (DNA:RNA)
RNA: B5 RNA with A25C, U27G, A28U, C29A, A30G, G31C
DNA 1: CAATCTGAATTCCGGTCTCCC
DNA 2: TGGTGGCTACGACGGGATT
B14: CGCACUC (DNA:RNA)
RNA: B5 RNA with A25C, U26G, U27C, A30U, G31C
DNA 1: CAATCTGAATTCCGGTCTCCC
DNA 2: TGGTGGCTACGACGGGATT
B15: AAGUAUU (DNA:RNA)
RNA: B5 RNA with U26A, U27G, A28U, C29A, A30U, G31U
DNA 1: CAATCTGAATTCCGGTCTCCC
DNA 2: TGGTGGCTACGACGGGATT
B16: CCUAUCU (DNA:RNA)
RNA: B1 RNA with A26C, A27U, C28A, A31U
DNA 1: CAATCTGAATTCCGGTCTCCC
DNA 2: TGGTGGCTACGACGGGATT
B17: UCGUAUU (DNA:RNA)
RNA: GGGAGACCGGAAUUCAGAUUGUCCUCGUAUUUUAAAUCCCGUCGUAGCCACCA
DNA 1: CAATCTGAATTCCGGTCTCCC
DNA 2: TGGTGGCTACGACGGGATT
B18: AAACUUG (DNA:RNA)
RNA: B1 RNA with C25A, C30U, A31G
DNA 1: CAATCTGAATTCCGGTCTCCC
DNA 2: TGGTGGCTACGACGGGATT
B19: CUCACCC (DNA:RNA)
RNA: B5 RNA with A25C, U27C, A30C, G31C
DNA 1: CAATCTGAATTCCGGTCTCCC
DNA 2: TGGTGGCTACGACGGGATT
B20: AACGCAA (DNA:RNA)
RNA: B5 RNA with U26A, U27C, A28G, G31A
DNA 1: CAATCTGAATTCCGGTCTCCC
DNA 2: TGGTGGCTACGACGGGATT

For this assay, the target named is T1, RBFOX1 RRM (Homo sapiens, UniProt Q9NWB1 109-208).
T1 sequence: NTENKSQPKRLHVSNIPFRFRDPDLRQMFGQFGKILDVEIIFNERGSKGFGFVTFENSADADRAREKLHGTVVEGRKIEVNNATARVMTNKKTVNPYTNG
Nature of the assay: EMSA; HiTS-Eq, 1 nM pool, 10 min; buffer printed only for the single-RNA assays: 10 mM Tris pH 7.5, 150 mM NaCl, 3.4 mM EDTA, 0.001% NP-40, 30 C. To be noted: tags: His6 N-terminal (pET28a); label: 5' 32P. The essentials: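 A pool of RNA with 7 randomized nucleotides, 5′-radiolabelled and with DNA-annealed flanks, was equilibrated at 1 nM for 10 min in 50 µL with purified RbFox RRM, wild type or mutant, across increasing protein concentrations. Free RNA was separated by 8% native PAGE, excised, reverse-transcribed, barcoded by PCR and sequenced. Relative association constants were obtained from read-count changes of each RNA species versus the control reaction and normalised to the cognate motif.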
B1: the binding signal is 0.0014 KA relative to UGCAUGU.
The same measure for B2: 0.0079 KA relative to UGCAUGU.
Next, B3: 0.00465 KA relative to UGCAUGU.
The same measure for B4: 0.00224 KA relative to UGCAUGU.
On to B5, for which the binding signal was 0.0056 KA relative to UGCAUGU.
On to B6, for which the binding signal is 0.0147 KA relative to UGCAUGU.
Next, B7: 0.0261 KA relative to UGCAUGU; B8: 0.0144 KA relative to UGCAUGU.
The same measure for B9: 0.0321 KA relative to UGCAUGU; for B10: 0.0378 KA relative to UGCAUGU.
The same measure for B11: 0.0198 KA relative to UGCAUGU; for B12: 0.0105 KA relative to UGCAUGU.
For B13, the binding signal is 0.0127 KA relative to UGCAUGU.
Next, B14: 0.00942 KA relative to UGCAUGU; B15: 0.0026 KA relative to UGCAUGU; B16: 0.00242 KA relative to UGCAUGU.
The same measure for B17: 0.00649 KA relative to UGCAUGU; for B18: 0.0047 KA relative to UGCAUGU; for B19: 0.00285 KA relative to UGCAUGU.
As for B20, the binding signal is 0.00455 KA relative to UGCAUGU.
